HEK cytotox – Cytotoxic Profiling in HEK 293 Cell Line of Diverse Libraries Using Quantitative High-Throughput Screening. AID 1345083, 2018. hit rate 6.6% among 94,000. Potency, µM (top dose mostly 115 µM), inactives show top-dose activity change, negative = cytotoxicity, most hits filed as inhibitors. HEK 293 viability, ATP luminescence (CellTiter-Glo), 48-72 h; further: on the % scale 0 is the no-effect control and ±100 the full control effect; nearly all actives have a fitted effect of over 60% in size
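Pintool-delivered compounds were incubated with HEK 293 cells (250 cells/well) at 37 degree Celsius for 48 or 72 hr. ATP-dependent luminescence (CellTiter-Glo) then reported remaining viable cells.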
FLuc inh-1 – Firefly luciferase inhibition profiling of diverse chemical library using quantitative high-throughput screening; purified P. pyralis luciferase, luminescence, biochemical; Potency, µM (series often up to 115 µM), most hits filed as inhibitors; hit rate 2.5% among 76,000; further: on the % scale 0 is the no-effect control and ±100 the full control effect; nearly all actives have a fitted effect of over 65% in size
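Luminescence read by CCD imager after adding enzyme (10nM final) to wells holding compound, titrated in qHTS. Substrates 10uM each D-luciferin and ATP; buffer 50mM Tris acetate pH 7.5, 10mM Mg acetate, Tween-20, BSA.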
3T3 cytotox – Cytotoxic Profiling in NIH 3T3 Cell Line of Diverse Libraries Using Quantitative High-Throughput Screening; NIH 3T3 viability, CellTiter-Glo ATP luminescence, 48-72 h; hit rate 4.3% among 94,000; Potency, µM (top dose mostly 96.7 µM), without a hit: at the highest dose activity change, negative = cytotoxicity, actives largely listed as inhibitors; further: on the % scale 0 is the no-effect control and ±100 the full control effect; nearly all actives have a fitted effect of over 55% in size
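First NIH 3T3 cells are plated at 400 cells/well; next compound is pinned in; then plates incubate 48 or 72 hr at 37 °C; finally CellTiter-Glo is added and luminescence read after 10 min.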
hNpr1 antagonist – Natriuretic polypeptide receptor (hNpr1) antagonism - Primary qHTS | Potency, µM (highest dose often 46.3 µM), for inactives: at the highest dose activity change, negative = inhibition, actives largely listed as inhibitors | HEK293 hNpr1 GloSensor cGMP, ANP-stimulated luminescence | AID 1347048, 2019 | hit rate 1.6% among 76,000 | Atrial natriuretic peptide receptor 1 (Homo sapiens), P16066; calls by dose curve; further: on the % scale 0 is the no-effect control and ±100 the full control effect; nearly all actives have a fitted effect of over 60% in size
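HEK293 cells stably expressing human Npr1 and cGMP GloSensor pGS-40F, loaded 2 h with 2% GloSensor reagent, given compound 30 min at room temperature. Luminescence read before and 20 min after 0.1 nM hNppA.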
GPT2 inh – Primary qHTS assay for inhibitors of Glutamate pyruvate transaminase 2 (GPT2). Alanine aminotransferase 2 (Homo sapiens), Q8TD30. Recombinant GPT2, coupled pyruvate oxidase/HRP Amplex Red fluorescence. Potency, µM (top dose mostly 57.7 µM), inactives show at the highest dose activity change, negative = inhibition, actives largely listed as inhibitors. hit rate 0.25% among 100,000; further: on the % scale 0 is the no-effect control and ±100 the full control effect; nearly all actives have a fitted effect of over 60% in size
Target sequence (Q8TD30 whole entry, looked up): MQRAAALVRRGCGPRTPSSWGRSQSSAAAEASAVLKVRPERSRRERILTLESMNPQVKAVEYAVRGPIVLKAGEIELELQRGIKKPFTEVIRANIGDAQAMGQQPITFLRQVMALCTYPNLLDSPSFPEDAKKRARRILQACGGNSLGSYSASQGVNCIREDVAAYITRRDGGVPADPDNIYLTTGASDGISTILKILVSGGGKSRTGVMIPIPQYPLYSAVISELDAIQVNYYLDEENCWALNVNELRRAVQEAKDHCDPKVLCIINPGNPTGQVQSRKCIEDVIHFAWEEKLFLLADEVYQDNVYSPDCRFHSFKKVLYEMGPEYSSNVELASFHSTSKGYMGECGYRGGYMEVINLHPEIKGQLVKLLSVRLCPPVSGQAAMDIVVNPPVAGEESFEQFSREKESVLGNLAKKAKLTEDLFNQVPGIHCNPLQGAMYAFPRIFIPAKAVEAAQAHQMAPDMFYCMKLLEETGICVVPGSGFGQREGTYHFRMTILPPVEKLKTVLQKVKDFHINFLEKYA
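GPT2 10ng/uL, a-KG 250uM, L-Ala 2mM, HEPES pH7.5 + 0.0001% Tween; 30 min RT. Then Amplex mix (PO/HRP/ThPP), 30 min RT dark, fluorescence. AOA 50uM used as positive control.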
FLuc SDR -ATP – Firefly luciferase (FLuc-C-HiBiT) SDR gain of signal screen - without ATP. Potency, µM (highest dose often 32.7 µM), inactives show at the top dose activation (signal gain), most hits filed as activators. Purified FLuc-C-HiBiT, Nano-Glo HiBiT luminescence, no ATP. shares compounds with FLuc inh-1. hit rate 7.8% among 1,300; further: nearly all actives have a fitted effect of over 55% in size
FLuc SDR ATP – Firefly luciferase (FLuc-C-HiBiT) SDR gain of signal screen - plus ATP. shares compounds with FLuc inh-1. purified FLuc-C-HiBiT + ATP, HiBiT complementation luminescence. Potency, µM (titrated, usually from 32.7 µM), for the others: at the highest dose activation (gain of signal), usual class: activators. hit rate 8.7% among 1,300. AID 1963319, 2024;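 further: signal reports ligand binding via conformational change of the enzyme rather than luciferase catalysis; % of control where 0% means no effect; nearly all actives have a fitted effect of over 55% in size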
FLuc inh-2 – Firefly luciferase (FLuc-C-HiBiT) enzymatic inhibition screen - Functional assay; purified FLuc-C-HiBiT enzyme, luciferin luminescence; AID 1963320, 2024; hit rate 42% among 1,300; shares compounds with FLuc inh-1; Potency, µM (top dose mostly 32.7 µM), inactives show at the top dose activity change, negative = inhibition, actives largely listed as inhibitors; further: on the % scale 0 is the no-effect control and ±100 the full control effect; nearly all actives have a fitted effect of over 70% in size
* hit, by the source's call; [ ] = dose if it differs, or a comment. This is a sample that favours compounds with a hit; in the whole collection about 10% have one here. Unless noted, the call rests on the fitted dose curve; in most records, active means well fitted curve in the direction sought with a large enough effect; inconclusive means small, poorly fitted or top-dose-only effect, or another doubt; inactive means no such curve, though single readings can be large; an effect the other way counts as inactive or inconclusive. Potency means the concentration at half of the fitted maximal effect.

What do the screens show for `COc1ccccc1OC(C)C(=O)Nc1ccc(-c2nc3ccccc3s2)cc1` (centres undefined)?
FLuc SDR -ATP: 15%; FLuc SDR ATP: 13%; FLuc inh-2: -10%

Results for Cc1ccc2oc(=O)c(-c3nc(-c4cccs4)no3)cc2c1 ?
FLuc SDR -ATP: 14%; FLuc SDR ATP: 13%; FLuc inh-2: -14%

How did CC1(C(=O)NCCN2CCOCC2)CCCc2cnc(NCc3ccccc3)nc21 (centres undefined) do in these assays?
HEK cytotox: -5%[172 µM]; FLuc inh-1: inactive; 3T3 cytotox: inconclusive; hNpr1 antagonist: 0%[70.6 µM]; GPT2 inh: -18%[88.5 µM]

What do the screens show for `CCN1c2cc(C(=O)Nc3ccc4c(c3)OCCO4)ccc2C(=O)N2CCCC21` (centres undefined)?
HEK cytotox: inconclusive; FLuc inh-1: 5µM*; 3T3 cytotox: inconclusive; hNpr1 antagonist: -8%; GPT2 inh: inactive; FLuc SDR -ATP: 27%; FLuc SDR ATP: 16%; FLuc inh-2: inconclusive

How did CC(C)c1noc(-c2cccn3c(CNC(=O)c4cccc(F)c4)nnc23)n1 do in these assays?
HEK cytotox: inactive; FLuc inh-1: inactive; 3T3 cytotox: 1%; hNpr1 antagonist: -2%; GPT2 inh: 5%

How did CC(=O)NCCNC(=O)c1cccc(-c2ccc(C(F)(F)F)cc2)c1 do in these assays?
HEK cytotox: -17%; 3T3 cytotox: -35%; GPT2 inh: inactive

What do the screens show for `c1cc(Cn2ccc3c(N4CCOCC4)nc(-c4cn[nH]c4)cc32)ccn1`?
HEK cytotox: -18%[172 µM]; FLuc inh-1: inactive; 3T3 cytotox: inconclusive; hNpr1 antagonist: -7%[70.6 µM]; GPT2 inh: inactive

How did O=C1NCCCc2[nH]c(-c3cc(-c4cccc(F)c4)no3)nc21 do in these assays?
HEK cytotox: -34%; FLuc inh-1: 2.8µM*; 3T3 cytotox: -29%; hNpr1 antagonist: -29%; GPT2 inh: inactive; FLuc SDR -ATP: inconclusive; FLuc SDR ATP: inconclusive; FLuc inh-2: 7µM*

How did Cc1nn(-c2ccc(C(C)(C)C)cc2)c(C)c1[C@@H]1C=C[C@@H](NC(=O)Nc2ccccc2)C1 do in these assays?
HEK cytotox: inconclusive; FLuc inh-1: inactive; 3T3 cytotox: inconclusive; hNpr1 antagonist: -21%[70.6 µM]; GPT2 inh: -3%[88.5 µM]

How did O=C(NC(c1ccccc1)c1ccccc1)c1cnc2c(c1)N(C(=O)Cc1ccc(O)cc1)CCC2 do in these assays?
HEK cytotox: -30%; FLuc inh-1: inactive; 3T3 cytotox: inconclusive; hNpr1 antagonist: -8%; GPT2 inh: inconclusive

Results for O=C(NCCNc1cccnc1)C1CCC(=O)N(Cc2ccc(Cl)cc2)C1 (centres undefined) ?
HEK cytotox: -13%; FLuc inh-1: inactive; 3T3 cytotox: -10%; hNpr1 antagonist: -1%; GPT2 inh: inconclusive

What do the screens show for `O=C(CCc1ccccc1)N1CCCC1c1nncn1C1CCCC1` (centres undefined)?
HEK cytotox: 3%; 3T3 cytotox: -5%; GPT2 inh: -25%

What do the screens show for `COCCN1CC(CO)C2(CCN(Cc3cc(F)c(F)cc3F)CC2)C1` (centres undefined)?
HEK cytotox: inconclusive; FLuc inh-1: inactive; 3T3 cytotox: 1%; hNpr1 antagonist: 1%; GPT2 inh: inconclusive

What do the screens show for `COc1ccc2[nH]c3c(c2c1)CCNC31CCN(C(=O)c2ccc(OC)nc2)CC1`?
HEK cytotox: inconclusive; FLuc inh-1: inactive; 3T3 cytotox: inconclusive; hNpr1 antagonist: 7%; GPT2 inh: -24%

How did CNC(=O)c1cc(C2CC2)nc2onc(C3CCN(C(=O)c4cccc(OC)c4)CC3)c12 do in these assays?
HEK cytotox: -5%; 3T3 cytotox: -13%

Results for Cc1nn(C)cc1C(=O)NCCn1c(C)cnc1C1CCC1 ?
HEK cytotox: -9%; FLuc inh-1: inactive; 3T3 cytotox: inactive; hNpr1 antagonist: 1%; GPT2 inh: 0%

Results for COc1ccc(-c2cccc(COc3cnc4c(ccn4CC(=O)O)c3)c2)c(C)c1 ?
HEK cytotox: inconclusive; FLuc inh-1: inactive; 3T3 cytotox: inconclusive; hNpr1 antagonist: -11%[70.6 µM]; GPT2 inh: 1%[88.5 µM]; FLuc SDR -ATP: 9%; FLuc SDR ATP: 8%; FLuc inh-2: -6%

What do the screens show for `Cc1nonc1COc1ccc(C(=O)Nc2cccc(-c3nc4ccccc4s3)c2)cc1`?
FLuc SDR -ATP: 9%; FLuc SDR ATP: 10%; FLuc inh-2: inconclusive

What do the screens show for `CCN1c2cc(C(=O)Nc3ccc4c(c3)OCCO4)ccc2C(=O)N2CCCCCC21` (centres undefined)?
HEK cytotox: 18µM*; FLuc inh-1: 11µM*; 3T3 cytotox: inconclusive; hNpr1 antagonist: inconclusive; GPT2 inh: inactive; FLuc SDR -ATP: 21%; FLuc SDR ATP: 18%; FLuc inh-2: inconclusive

What do the screens show for `Cc1ccc(C(=O)N2CCCN(c3cc(-c4ccc(Br)cc4)[nH]n3)CC2)cn1`?
HEK cytotox: inconclusive; FLuc inh-1: inactive; 3T3 cytotox: -24%; hNpr1 antagonist: inconclusive; GPT2 inh: -17%

Results for COCCOc1ccc2c(n1)CCN(C(=O)CCC1CCCC1)C2 ?
HEK cytotox: inconclusive; FLuc inh-1: inconclusive; 3T3 cytotox: -25%; hNpr1 antagonist: 11µM*; GPT2 inh: -3%

How did CC(C)NC(=O)c1csc(-c2cccc(OC(C)C)c2)n1 do in these assays?
HEK cytotox: inconclusive; FLuc inh-1: inactive; 3T3 cytotox: inconclusive; hNpr1 antagonist: -20%; GPT2 inh: inactive

How did CN(C)c1cccc(NC(=O)c2ccnc(-c3nnc4ccc(N5CCOCC5)nn34)c2)c1 do in these assays?
HEK cytotox: -28%; FLuc inh-1: inactive; 3T3 cytotox: inconclusive; hNpr1 antagonist: 5%; GPT2 inh: inactive

Results for COCCNC(=O)[C@H]1C[C@H](Oc2ccccc2)CN1C(=O)NCc1ccc(C)cc1 ?
HEK cytotox: inactive; FLuc inh-1: inactive; 3T3 cytotox: -5%; hNpr1 antagonist: 0%; GPT2 inh: -6%

What do the screens show for `CN1CCN(c2ccc(-c3cc4c(ccn4C)c(C(=O)NCCC(N)=O)n3)cc2)CC1`?
HEK cytotox: 71µM*; FLuc inh-1: 7.1µM*; 3T3 cytotox: 79µM*; hNpr1 antagonist: -3%[70.6 µM]; GPT2 inh: 2%[88.5 µM]; FLuc SDR -ATP: 26%[49.3 µM]; FLuc SDR ATP: 17%[49.3 µM]; FLuc inh-2: 14µM*
